Test results taken from the supplement of paper PMC6555819.

What was measured:
Assay in all cases: PBM binding z-score (relative to random genomic background probes); higher = stronger binding; sequences stand for … in GC…GCGATTGACAGCGTAGAATGAAGG
[1] = system: RARb homodimer (NR concentration 270 nM)
In short: (§1)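 Antibodies against each partner of ligand-free nuclear receptor dimers (one per run) detected binding on custom Agilent 4×180K protein-binding microarrays after 1 h incubation. The double-stranded probes had 34-nt variable regions carrying direct-repeat seeds, single-nucleotide variants, half-site ablations and random human genomic background sequences. Binding z-scores, from regression-normalized fluorescence, use the random background probes as reference.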

[2] = system: RARg homodimer (NR concentration 270 nM)
In short: as §1

[3] = system: RXRa DBDmut IVT, anti-RXR (DBD mutation: RXRa K156A/R161A, NR concentration 90 nM)
In short: as §1

[4] = system: RXRa homodimer (NR concentration 180 nM)
In short: as §1

[5] = system: THRa homodimer (NR concentration 90 nM)
In short: as §1

[6] = system: VDR:RXRa (NR concentration 270 nM, RXRa partner concentration 90 nM)
In short: as §1

[7] = system: VDR homodimer (NR concentration 270 nM)
In short: as §1

[8] = system: THRa:RXRa (NR concentration 90 nM, RXRa partner concentration 90 nM)
In short: as §1

Row | Sequence | PBM binding z-score [1] | PBM binding z-score [2] | PBM binding z-score [3] | PBM binding z-score [4] | PBM binding z-score [5] | PBM binding z-score [6] | PBM binding z-score [7] | PBM binding z-score [8]
1 | CAAACTAGGTCACAGGGGTCAAAGTCCGTGCGTA | 5.94 | 7.58 | 3.6 | 8.57 | 3 | 8.24 | 7.07 | –
2 | CGTCCAAGGTCAATGCAAGGTCAGTGAAAGCATT | 5.5 | 7.06 | 3.92 | 6.02 | 4.02 | 6.14 | 3.85 | –
3 | CCTACTGGGCCAAAGGCCATTGATTCCAATGCTC | 0.736 | 0.568 | -0.726 | -0.132 | -0.567 | – | -0.468 | -0.0621
4 | ATCGAAACGTCGTGAGGTGAGTATACAGAAAGGC | -0.153 | 0.49 | -0.879 | 0.393 | 0.771 | – | -0.417 | 1.63
5 | GCTGCTAGGTCAACTGAGGGTCAGCTAAAGCTCG | 5.18 | 6.85 | 1.67 | 4.59 | 1.47 | – | 1.36 | 4.16
6 | CGAACTAGGTCACCAGGACAGCGAAGAGGTTGGA | 3.27 | 5.1 | 1.22 | 3.19 | 1.62 | – | 0.423 | 3.27
7 | TAGCCTAGGTCATTGGGCTAGTATAGTACGCATC | 2.59 | 4.2 | 1.47 | 2.84 | 0.251 | – | 0.989 | 2.71
8 | TGTCAAAGTTCTAAGGTAACGTAAGTATCCACAC | 0.168 | 0.585 | -0.0657 | – | 2.43 | – | -0.114 | 2.88
9 | CCTCGGAGGACAACAGGATGTCAGAGCTGCCAGA | 0.537 | 1.19 | -0.233 | -0.144 | -0.131 | – | -0.662 | 0.449
10 | TGGCCTAGGTCATGCGGGCCAGTATAGTGTCGGC | 2.85 | 4.45 | -0.03 | 3.03 | 0.284 | – | 0.128 | 2.68
11 | AGTCAAAGGTCACTAGGTAACGTAAGATTCAGCT | 5.03 | 8.53 | 2.94 | – | 0.996 | 5.23 | 2.14 | 3.99
12 | ACTAATTGGTCAGCTGAGGTCACACACAATTCGG | 4.72 | 4.46 | 1.68 | 4.65 | 5.41 | – | 3.46 | 5.12
13 | AGTCAAAGTTCAGGACGAGGTCACGTAAAGCACG | 5.39 | 7.28 | 3.45 | 6.81 | 4.95 | – | 5.43 | –
14 | CGTCCAAGGTCACAGGAGGTCAGTGAAGACAGAT | 5.53 | 8.33 | 3.73 | – | 3.66 | – | 4.32 | 5.28
15 | CGTCCAAGGTCAATGCGAGGTCAGTGAAAGCATT | 5.27 | 6.95 | 3.59 | 6.15 | 4.23 | – | 4.73 | –
16 | TAGCCTAGGTCATTGGGCCAGTATAGTACGCATC | 3 | 4.22 | 1.6 | 2.73 | 0.768 | – | 0.954 | 2.83
17 | CCTGCTAGGTCAATGGTCAGCTCAAGCAGCTCGC | 3.02 | 4.32 | 1.88 | 1.92 | 0.708 | – | 0.174 | 2.23
18 | CGAACTAGGTCAAAAGACAGTGAAAGGCGACGTA | 1.72 | 3.68 | 1.21 | 2.54 | -0.0657 | – | -0.0484 | 1.64
19 | CAGCCTAGTTCAGGGCCAGTATAGGAGGAACGTT | 0.7 | 0.665 | 0.532 | 0.15 | -0.234 | – | 0.209 | -0.00106
20 | ATCGAATGGTCGAGGTGAGTATAGAGAAAGGGAA | 0.319 | 0.76 | -0.577 | 0.118 | 0.55 | – | -0.57 | 0.936
21 | GCTGCTAGGTCATGTTGGTCAGCTAACGGGTACG | 3.21 | 4.33 | 1.85 | 2.51 | 1.39 | – | 1.44 | 2.83
22 | ATCGAAAGGTCGAAGGAGAGTATACCCACCCGAA | 1.98 | 3.81 | 0.774 | 3.75 | -0.242 | – | 0.458 | 1.76
23 | AGTCAAAGGTCAGGACGAGGTAACGTAAAGCACG | 4.82 | 7.93 | 1.32 | 7.47 | 2.11 | – | 0.891 | –
24 | CGAACTAGGTCAAAGGTCAGTGAAAGGCGACGTA | 5.03 | 6.89 | 2.37 | – | 1.2 | – | 1.85 | 4.55
25 | CCTTACGGGTCTAGGTTATAGCACGGGTGGTACG | 0.113 | 0.0918 | -1.08 | – | 0.173 | – | -0.202 | 0.109
26 | CGTCCAAGGTCAAGGTCACTGAAAGAGACTCGAA | 5.6 | 8.3 | 3.73 | – | 4.35 | – | 4.03 | –
27 | CCGACTGGGGCAACGGTTACCATACTCAGTACGA | 0.463 | 0.749 | -0.399 | 0.0122 | -0.243 | – | -0.248 | -0.149
28 | ATACCAAGGTCATCGTGAGGTCGTTGATACTAAC | 4.72 | 6.27 | 3.76 | 6.49 | 3.91 | – | 5.41 | –
29 | TCTCGGAGGTCACGAAGGTCAGAGCTTTCCAGAG | 5.66 | 8.12 | 3.05 | – | 2.29 | – | 5.14 | 4.64
